# Screens as filed in PubChem.
# HepG2 viability – counter-screen for TGF-b inhibitors: cytotoxicity in HepG2 cells; HepG2 CAGA-GFP viability, ATP luminescence, 18 h; Potency, µM (top dose mostly 46.1 µM), inactives show top-dose activity change, negative = cytotoxicity, most hits filed as cytotoxic; 0.76% of 410,000 active; AID 588856; also: potency is read from the fitted curve at half-maximal effect
#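 CellTiter-Glo luminescence gave cytotoxicity after 18 hours at 37 degrees C. The cells were HepG2 CAGA-GFP in 1% FBS DMEM, stimulated with 500 pg/mL TGF-beta after compound addition. %Activity was normalised to no-cell wells (complete cell-killing) and DMSO (no toxicity), and curves were fitted and classified.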
# TGFb SMAD3 inh – TGF-b pathway inhibition. HepG2 CAGA-GFP TGF-b/SMAD3 reporter, GFP fluorescence, 18 h; TGF-beta stimulated, 500 pg/mL final. Potency, µM (doses to about 46.1 µM), for inactives: at the top dose activity, negative = inhibition, usual class: inhibitors. 1.2% of 410,000 active. AID 588855; also: potency is read from the fitted curve at half-maximal effect; % is scaled to controls: 0 for no effect and ±100 for the full control effect; nearly all actives have a fitted effect of over 65% in size
#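 First, reporter cells (HEPG2 CAGA-GFP) rested 2 h at 37 degrees C. Next, compounds were pinned in and TGF-beta added to 500 pg/mL final. After 18 h, GFP was imaged per cell and summed per well.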
# DRD3 agonist – agonists of human D3 dopamine receptor | P35462 | D3R DiscoveRx beta-arrestin cells, luminescence, 90 min | max activation, % | 0.58% of 410,000 active | AID 652048; in the data active = max activation above about 30%; also: 0% is about no effect
# Target sequence (P35462 whole entry, looked up): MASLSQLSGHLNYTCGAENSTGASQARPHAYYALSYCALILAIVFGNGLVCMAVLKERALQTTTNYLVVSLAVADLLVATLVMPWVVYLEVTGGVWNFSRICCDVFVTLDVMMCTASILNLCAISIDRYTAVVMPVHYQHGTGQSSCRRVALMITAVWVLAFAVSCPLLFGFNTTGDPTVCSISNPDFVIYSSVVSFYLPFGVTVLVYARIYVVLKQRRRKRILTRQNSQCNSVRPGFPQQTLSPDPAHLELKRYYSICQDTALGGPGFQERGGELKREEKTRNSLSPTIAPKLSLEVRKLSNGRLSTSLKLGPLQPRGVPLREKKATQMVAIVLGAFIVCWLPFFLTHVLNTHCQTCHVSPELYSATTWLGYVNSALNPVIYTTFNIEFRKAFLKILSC
#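 Agonist mode: compounds and dopamine controls were applied to plated cells for 90 min at 37 degrees C after an overnight attachment at 1500 cells/well. Luminescent read-out followed 30 - 60 minutes at room temperature with DiscoveRx detection reagent.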
# ATXN2 expr inh – reduces ATXN2 reporter expression in HEK-293 cells. HEK-293 ATXN2-luciferase reporter, luminescence, 24 h. Potency, µM (top dose mostly 57 µM), inactives show at the top dose activity change, negative = inhibition, most hits filed as inhibitors. 0.72% of 360,000 active. AID 1745845; also: potency is read from the fitted curve at half-maximal effect; % is scaled to controls: 0 for no effect and ±100 for the full control effect; nearly all actives have a fitted effect of over 55% in size
#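 ATXN2-luciferase reporter cells (luciferase flanked by upstream and downstream ATXN2 gene portions) were treated 24 h at 37 °C with compounds at up to 57 uM. SteadyGlo luminescence gave expression; GF-AFC fluorescence gave viability.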
# DRD3 antagonist – antagonists of human D3 dopamine receptor | 2.5% of 360,000 active | D3R cells, DiscoveRx beta-arrestin luminescence, antagonist mode; stronger effect = lower value | max response, negative = inhibition, %; in the data active = max response below about -50%; inconclusive = no clear call, values can overlap the other calls; also: % is scaled to controls: 0 for no effect and ±100 for the full control effect
#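 Cells expressing the human receptor were seeded at 1500 cells/well, incubated overnight at 37 degrees C in 5% CO2, then exposed to library compounds with dopamine controls for 90 minutes at 37 degrees C before luminescent detection.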
# S2 tox – reduces viability in counter-screen for ATXN expression inhibitors; Potency, µM (highest dose often 56.7 µM), actives largely listed as cytotoxic; S2 cells (HEK-293 line with an ATXN2-luciferase reporter) viability, CellTiter-Fluor protease fluorescence, 24 h; 0.49% of 400,000 active; also: potency is read from the fitted curve at half-maximal effect; nearly all actives have a fitted effect of over 40% in size
# * marks the source's active call; other numbers are inactive results; i = inactive; u = inconclusive; x = no result given; [ ] = remark or other dose. Hits are enriched below; roughly 4.8% of the tested compounds scored in any of these assays. Unless noted, calls follow the shape of the dose curve; as a rule, active = well fitted curve in the direction sought with a large enough effect; inconclusive = small, poorly fitted or top-dose-only effect, or another doubt; inactive = no such curve, though single readings can be large; an effect the other way counts as inactive or inconclusive.
SMILES,HepG2 viability,TGFb SMAD3 inh,DRD3 agonist,ATXN2 expr inh,DRD3 antagonist,S2 tox
Cc1ccc2c(Br)cc(Br)c(O)c2n1,x,x,-29,6.3µM*,x,u
COc1cc(/C=C/c2ccc(O)cc2)cc(OC)c1,-37%,-10%,10,9%,48,i
O=C(NCCCN1CCN(c2ccccc2)CC1)C1CCCN(c2ncnc3c2nc2n3CCCCC2)C1 (stereo not given),11%,-2%,16,-20%,-67*,u
CCc1nc2cc(C(=O)N3CCC[C@H]3CO)cc(NC(=O)c3ccccc3OC)c2n1C,x,x,x,x,x,i
Cc1ccc(C(=O)Nc2cccc(C(=O)O)c2)cc1,-24%,5%,-3,2.5µM*,-29,i
COCC1CCCN(Cc2ccc3c(c2)CN(C(=O)c2cnn(C(C)C)c2)CCO3)C1 (stereo not given),x,x,x,x,x,i
C=C(C)c1cccc(C(C)(C)NC(=O)Nc2cc(C)ccn2)c1,-17%,11µM*,25,-1%,13,u
Cc1ccc(NC(=O)CN2CCC(C(=O)c3ccc(F)cc3)CC2)cc1,-34%,-5%,-10,-8%,-69*,u
Cn1cc(CN2CCN(c3ccccc3)CC2)c2ccccc21,-40%,1%,-49,-30%,-79*,i
CCc1nn2c(=O)cc(COC(=O)Cc3ccccc3)nc2s1,4%,-57%,9,-7%,x,i
Cc1cc(C)n2cc(CSc3nc4cc(Cl)ccc4o3)nc2n1,17%,u,-1,-23%,-51*,i
CCCNS(=O)(=O)c1ccc(CCC(=O)Nc2cc(Cl)ccc2Oc2ccccc2)cc1,1%,-17%,30*,-28%,31,u
CC(=O)Nc1cc(C(=O)NCc2ccc(F)cc2)ccc1Sc1ccc(C)cc1,-29%,-11%,9,x,x,x
COc1ccc(C(=O)Nc2oc(-c3ccccc3)c(-c3ccccc3)c2C#N)cc1OC,-6%,-4%,3,1%,-21,i
COC(=O)c1ccc(/C=C(\C#N)C(=O)NC(C)c2ccccc2)cc1 (stereo not given),-43%,-14%,1,u,-56*,u
Fc1ccccc1COc1ccc(Br)cc1CNCc1ccncc1,-41%,-11%,-12,-24%,-68*,i
COc1ccc(CC2C(=O)Nc3ccc(Br)cc32)cc1OC (stereo not given),16µM*,-19%,-10,x,x,x
COc1cc(NC(=O)Cn2c(C)cc(C)c(C#N)c2=O)cc(OC)c1,-37%,-9%,7,x,x,x
O=C(CCl)c1ccc2c(c1)CCCC2,-28%,4%,x,x,x,x
COc1ccc(OC)c(CNCc2c(C(=O)O)n(Cc3cccc(F)c3)c3cc(OC)ccc23)c1,0%,1%,1,16%,x,u
CCOC(=O)C1CCN(Cc2nc3ccc(Cl)cc3n2CCO)CC1,3%,-6%,0,-7%,-66*,i
Cc1ccc(CSc2nc3ccc(NC(=O)C(C)C)cc3s2)cc1,-35%,-4%,-3,-17%,x,i
O=C(CSc1nc2c([nH]c3ccccc32)c(=O)n1-c1ccccc1)N1CCCCC1,-24%,-23%,-9,x,x,x
Cc1cccn2c(=O)c3cc(C(=O)NCCc4ccccc4)c(=N)n(Cc4ccco4)c3nc12,-17%,u,-16,u,-100*,i
COc1cccc(-c2sc3cc(OC)c(OC)cc3c2-c2ccc(OCCN3CCCCC3)cc2)c1,13µM*,u,-46,-21%,11,40µM*
SMILES,HepG2 viability,TGFb SMAD3 inh,DRD3 agonist,ATXN2 expr inh,DRD3 antagonist,S2 tox
Cc1cccnc1C(NC(=O)C1CCN(Cc2ccc(Cl)cc2)CC1)c1ccccc1 (stereo not given),-18%,16%,-29,-18%,-102*,i
O=C(O)c1cccc(NC2=C(n3nnc4ccccc43)C(=O)c3ccccc3C2=O)c1,1%,-3%,6,x,-15,u
Oc1ccc(/C=C/c2ccc3ccccc3n2)cc1,-2%,-2%,-1,x,5,x
CCCNc1ccc(S(=O)(=O)N(C(C)C)C(C)C)cn1,-28%,7%,-11,-16%,-75*,i
CCCn1nnnc1NCc1ccc(SC)cc1,-5%,-5%,6,0%,-4,i
CC(=O)OCCCNc1cc(Sc2ccc(C)cc2)c2nonc2c1[N+](=O)[O-],-27%,-5%,-35,-62%,-73*,u
Oc1ccc(NC(=S)N=Nc2c(O)[nH]c3ccccc23)cc1,-15%,u,-2,-16%[11.3 µM],0,u
CCN(CC)C(=O)c1cc2cc(Br)ccc2oc1=O,7.1µM*,-12%,-27,-3%,6,u
O=C(CN1C2=NCCCN2c2ccccc21)c1ccc(Br)s1,-11%,4%,-16,u,-54*,i
CN(C)C1(CNC(=O)C2CCC(=O)N(Cc3ccc(Cl)cc3)C2)CCCCC1 (stereo not given),14µM*,2%,2,x,-12,i
Cc1ccc(-n2cccn2)c(CN2CCCC(C(=O)c3sccc3C)C2)c1 (stereo not given),-21%,u,-14,u,-76*,u
O=S1(=O)[C@H]2C[C@H](CO)O[C@@]2(CO)CN1Cc1ccc(-c2ccc(F)cc2)cc1,-24%,u,31*,-10%,-20,i
Cc1ccc(-c2c3c(=O)n(C)c(=O)n(C)c3c3n2-c2ccccc2NC3c2ccc(C)cc2O)cc1 (stereo not given),-97%,6.3µM*,47*,u,x,u
COc1cccc(-c2nc3cc(SC)ccc3cc2CN(C(=O)c2sccc2C)C2CC2)c1,x,x,x,x,x,i
CCN1CCCC1CN(Cc1cc2ccc(C)cc2[nH]c1=O)C(=S)Nc1ccc(OC)cc1 (stereo not given),13µM*,u,-8,-5%,-64*,u
Cc1nc2nc(NC(=O)C(C)(C)C)[nH]n2c(=O)c1Cc1ccccc1,-11%,6%,-10,5%,x,i
COc1cc(OC)cc(C(=O)Nc2cccc3cccnc23)c1,4%,-1%,10,0%,18,i
CCN(CC)CCNC(=O)c1ccc(N2CCCCC2)c(NS(=O)(=O)c2ccc(C)cc2)c1,-59%,-6%,-13,u,-82*,u
